Measured values taken from PubChem BioAssay (Tox21).
Activity calls are given as the source filed them. Unless noted, the call rests on the fitted dose curve; in most records, active means well fitted curve in the direction sought with a large enough effect in the repeat runs; inconclusive means weak or mixed curves; inactive means no such curve, though single readings can be large; an effect the other way counts as inactive or inconclusive.

Tests used:
[1] = qHTS assay for small molecule agonists of the p53 signaling pathway (AID 651631; calls by dose curve; further: nearly all actives have a fitted effect of over 15% in size)
Method in brief: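 Stably transfected HCT-116 cells (beta-lactamase behind p53 response elements) get compounds after a 5 h settling period; 16 h later at 37 °C, FRET substrate is loaded and fluorescence read after 2 h.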

[2] = qHTS assay for small molecules that induce genotoxicity in human embryonic kidney cells expressing luciferase-tagged ATAD5 (AID 651632); further: nearly all actives have a fitted effect of over 15% in size
Method in brief: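 HEK293T cells carrying luciferase-tagged ATAD5 were given compound or DMSO vehicle and incubated 16 hr at 37C, 5% CO2. Luciferase activity was read after 30 min at room temperature with Amplite; a rise signals genotoxic stress.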

[3] = qHTS assay for small molecule agonists of the p53 signaling pathway - cell viability (AID 651633; calls by dose curve;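 further: p53RE-bla HCT reporter cells with a stable beta-lactamase p53 reporter; series mostly up to about 83 µM; nearly all actives have a fitted effect of over 30% in size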)
Method in brief: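 Viability counter-read: CellTiter-Glo luminescence (30 min, room temperature) in the same p53RE-bla plates. These plates had been exposed to compounds for 16 h at 37 C.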

[4] = qHTS assay for small molecules that induce genotoxicity in human embryonic kidney cells expressing luciferase-tagged ATAD5 - cell viability (AID 651634; calls by dose curve; further: nearly all actives have a fitted effect of over 25% in size)
Method in brief: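 HEK293T cells carrying luciferase-tagged ATAD5, 2,000 cells/well, exposed to compound for 15.5 hr at 37C. Viability read as live-cell protease activity by CellTiter-Fluor fluorescence after 30 min at 37C.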

[5] = qHTS assay for small molecule disruptors of the mitochondrial membrane potential - cell viability (AID 720634; calls by dose curve;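 further: human HepG2 liver cancer cells; series mostly up to about 83 µM; nearly all actives have a fitted effect of over 20% in size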)
Method in brief: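 HepG2 cells, 2,000 per well, attached overnight, then treated 1 hr at 37 C, 5% CO2. Viability read as ATP by CellTiter-Glo luminescence after 30 min at room temperature. Read in the same wells as the m-MPI membrane-potential dye assay.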

[6] = qHTS assay to test for compound auto fluorescence at 590 nm (red) in HepG2 cells (AID 720674)
Method in brief: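 We screened compounds on adherent HepG2 cells, incubating them for an hour at 37 C in 5% CO2 before reading emission at 590 nm under 540 nm excitation; values reflect equivalence to Rose Bengal sodium fluorescence.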

[7] = qHTS assay to test for compound auto fluorescence at 535 nm (green) in HepG2 cells (AID 720675)
[8] = qHTS assay to test for compound auto fluorescence at 460 nm (blue) in HEK293 cells (AID 720678)
Method in brief: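 Cells were seeded and left to adhere for 4-5 hr at 37C. Compounds were then pin-transferred. After an overnight incubation at 37C under 5% CO2, intrinsic fluorescence at 405/460 nm was measured and referenced to triamterene.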

[9] = qHTS assay to test for compound auto fluorescence at 590 nm (red) in HEK293 cells (AID 720679)
Method in brief: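 Each well held 2,000 HEK293 cells in medium containing 10% dialyzed FBS. Following 4-5 hr attachment at 37C, 23 nL test compound or DMSO was added; plates sat overnight, and red fluorescence (540/590nm) was recorded.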

[10] = qHTS assay to test for compound auto fluorescence at 535 nm (green) in HEK293 cells (AID 720680)
[11] = qHTS assay to test for compound auto fluorescence at 460 nm (blue) in HEK293 cell free culture (AID 720681)
Method in brief: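 Blue fluorescence (Ex 405/Em 460 nm, triamterene-equivalent) was read immediately after pin transfer of compound or DMSO into medium (DMEM, 10% FBS) without cells.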

[12] = qHTS assay to test for compound auto fluorescence at 535 nm (green) in HEK293 cell free culture (AID 720682)
Method in brief: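 Using fluorescein as calibrant, autofluorescence was quantified at 485/535 nm in cell-free DMEM containing 10% FBS after pintool addition of compound or vehicle.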

[13] = qHTS assay to test for compound auto fluorescence at 590 nm (red) in HEK293 cell free culture (AID 720683)
Method in brief: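 Red-channel autofluorescence of compounds in culture medium (DMEM, 10% FBS), no cells, measured at 540/590 nm. Rose Bengal sodium is the reference fluorophore for equivalence.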

[14] = qHTS assay to test for compound auto fluorescence at 590 nm (red) in HepG2 cell free culture (AID 720684)
Method in brief: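 Steps: dispense MEM/10% FBS medium, no cells; pin compound or DMSO vehicle; read red channel, Ex/Em 540/590 nm. Output given as Rose Bengal sodium equivalents.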

[15] = qHTS assay to test for compound auto fluorescence at 460 nm (blue) in HepG2 cell free culture (AID 720685)
Method in brief: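 Compound (23 nL) or DMSO pinned into cell-free MEM with 10% FBS; blue fluorescence read at 405/460 nm excitation/emission, expressed as auto-fluorescence equivalency to triamterene.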

[16] = qHTS assay to test for compound auto fluorescence at 460 nm (blue) in HepG2 cells (AID 720687)
Method in brief: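 Blue-channel autofluorescence (Ex/Em 405/460 nm, triamterene-equivalent) was measured after 1 hr compound exposure at 37 C, 5% CO2. Cells were HepG2, plated overnight at 37 C in MEM plus 10% FBS.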

[17] = target: Glucocorticoid receptor (Homo sapiens) (UniProt P04150); experiment: qHTS assay to identify small molecule agonists of the glucocorticoid receptor (GR) signaling pathway (AID 720691; active means well fitted activation curve with a large enough effect in the signal ratio in the repeat runs, not every such curve was filed as active; inconclusive means weak or mixed curves, or effect the other way; inactive means no such curve, though single readings can be large or run the other way; the % refers to the signal ratio; further: potency means the concentration at half of the fitted maximal effect)
Method in brief: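 GR-bla HeLa cells carrying a GRE-driven beta-lactamase reporter, exposed to compounds for 18 h at 37 C. Reporter activation read as fluorescence after 2 h with LiveBLAzer B/G FRET substrate at room temperature.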

[18] = target: Glucocorticoid receptor (Homo sapiens) (UniProt P04150); experiment: qHTS assay to identify small molecule antagonists of the glucocorticoid receptor (GR) signaling pathway (AID 720692; active means well fitted inhibition curve with a large enough effect in the signal ratio in the repeat runs, not every such curve was filed as active; inconclusive means weak or mixed curves, or effect the other way; inactive means no such curve, though single readings can be large or run the other way; the % refers to the signal ratio)
Method in brief: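 GR-bla HeLa cells carrying a GRE-driven beta-lactamase reporter received compound after 4 h plating, then dexamethasone (5 nM final). After 18 h at 37C, the FRET substrate was loaded for 2 h at room temperature and fluorescence read.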

[19] = qHTS assay to test for compound auto fluorescence at 535 nm (green) in HepG2 cell free culture (AID 720686)
[20] = qHTS assay for small molecule disruptors of the mitochondrial membrane potential (AID 720635)
Method in brief: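 Mitochondrial membrane potential tracked with Mito-MPS dye, red aggregates (ex 540/em 590 nm) against green monomers (ex 490/em 535 nm). Compound treatment 1 hr at 37C, dye 30 min in HepG2.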
On the % scale 0 is the no-effect control and ±100 the full control effect.

Chain of Glucocorticoid receptor (Homo sapiens) (P04150 whole entry, looked up): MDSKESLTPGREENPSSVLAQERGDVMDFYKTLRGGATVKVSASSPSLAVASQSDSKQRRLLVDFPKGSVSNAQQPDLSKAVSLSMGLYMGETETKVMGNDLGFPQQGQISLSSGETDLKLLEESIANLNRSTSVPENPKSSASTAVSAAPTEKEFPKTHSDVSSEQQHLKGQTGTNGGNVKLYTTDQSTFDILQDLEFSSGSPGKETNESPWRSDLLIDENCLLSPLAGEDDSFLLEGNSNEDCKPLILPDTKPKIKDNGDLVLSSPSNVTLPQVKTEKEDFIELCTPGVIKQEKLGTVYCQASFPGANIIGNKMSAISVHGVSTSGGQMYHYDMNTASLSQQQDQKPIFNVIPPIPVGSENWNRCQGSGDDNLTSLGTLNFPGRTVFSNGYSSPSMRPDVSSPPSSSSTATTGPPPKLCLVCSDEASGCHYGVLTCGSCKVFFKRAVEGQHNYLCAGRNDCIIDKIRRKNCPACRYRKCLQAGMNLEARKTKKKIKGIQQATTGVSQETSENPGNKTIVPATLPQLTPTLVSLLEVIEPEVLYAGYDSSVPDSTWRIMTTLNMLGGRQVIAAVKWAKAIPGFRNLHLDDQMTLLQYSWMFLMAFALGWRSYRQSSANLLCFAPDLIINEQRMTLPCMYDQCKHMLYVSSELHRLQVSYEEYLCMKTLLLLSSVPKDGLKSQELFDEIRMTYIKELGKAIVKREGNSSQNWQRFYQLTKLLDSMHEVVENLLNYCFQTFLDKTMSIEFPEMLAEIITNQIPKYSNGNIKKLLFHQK

Cc1ccnc(NS(=O)(=O)c2ccc(N)cc2)n1
inactive: Potency [1] | Potency [2] | Potency [3] | Potency [4] | outcome [5] | fluorescence, relative to Rose Bengal [6] 0.0946% [at 18.6 µM] | fluorescence, % of fluorescein control [7] 0.0423% [at 18.6 µM] | fluorescence, % of triamterene [8] 0.0233% [at 18.6 µM] | fluorescence, % of fluorescent control [9] 0.0091% [at 18.6 µM] | fluorescence, % of fluorescein [10] -0.0062% [at 18.6 µM] | fluorescence, % of fluorescent control [11] -0.0731% [at 18.6 µM] | activity change [12] 0.0378% [at 18.6 µM] | fluorescence, % of fluorescent control [13] -0.145% [at 18.6 µM] | fluorescence, % of Rose Bengal [14] 0.0665% [at 18.6 µM] | fluorescence, % of fluorescent control [15] 0.0941% [at 18.6 µM] | fluorescence, % of fluorescent control [16] -0.0164% [at 18.6 µM] | Potency [17] | Potency [18]

CC1OC1C1CCC2(C)OC2C1 (stereo unspecified)
inactive: Potency [1] | Potency [2] | Potency [3] | Potency [4] | outcome [5] | outcome [6] | outcome [7] | outcome [8] | outcome [9] | outcome [10] | outcome [11] | outcome [12] | outcome [13] | outcome [14] | outcome [15] | outcome [19] | outcome [16] | Potency [17] | Potency [18]

C[C@@H]1C[C@H]2[C@@H]3C[C@H](F)C4=CC(=O)C(Cl)=C[C@]4(C)[C@@]3(F)[C@@H](O)C[C@]2(C)[C@@]1(O)C(=O)CO
inactive: Potency [1] | Potency [2] | Potency [3] | Potency [4] | outcome [5] | outcome [6] | outcome [7] | outcome [8] | outcome [9] | outcome [10] | outcome [12] | outcome [13] | outcome [15] | outcome [19] | outcome [16]
active: Potency [17] 15.1 nM [inconclusive]

C=CCCCCCCCCC(=O)OCC
inactive: Potency [1] | Potency [2] | Potency [3] | Potency [4] | outcome [5] | outcome [6] | outcome [7] | outcome [8] | outcome [9] | outcome [10] | outcome [11] | outcome [12] | outcome [13] | outcome [14] | outcome [15] | outcome [19] | outcome [16]

C=COCC1CCC(COC=C)CC1 (stereo unspecified)
inactive: Potency [1] | Potency [2] | Potency [3] | Potency [4] | outcome [5] | outcome [6] | outcome [7] | outcome [8] | outcome [9] | outcome [10] | outcome [11] | outcome [12] | outcome [13] | outcome [14] | outcome [15] | outcome [19] | outcome [16] | Potency [17]

C[N+](C)(CCOc1ccccc1)Cc1cccs1
inactive: Potency [1] | Potency [2] | Potency [3] | Potency [4] | outcome [5] | Potency [20] | outcome [6] | outcome [8] | outcome [9] | outcome [11] | outcome [13] | outcome [14] | outcome [15] | outcome [19] | outcome [16] | Potency [17] | Potency [18]

NC(=O)N[C@@H](CCC(=O)O)C(=O)O
inactive: Potency [1] | Potency [2] | Potency [3] | Potency [4] | outcome [5] | outcome [6] | outcome [7] | outcome [8] | outcome [9] | outcome [10] | outcome [11] | outcome [13] | outcome [15] | outcome [16] | Potency [17] | Potency [18]

CN(C)C(=O)Oc1cccc([N+](C)(C)C)c1
inactive: Potency [1] | Potency [2] | Potency [3] | Potency [4] | outcome [5] | outcome [6] | outcome [7] | outcome [8] | outcome [9] | outcome [10] | outcome [12] | outcome [13] | outcome [14] | outcome [15] | outcome [19] | outcome [16] | Potency [17] | Potency [18]

CNCCO
inactive: Potency [1] | Potency [2] | Potency [3] | Potency [4] | outcome [5] | outcome [6] | outcome [7] | outcome [8] | outcome [9] | outcome [10] | outcome [11] | outcome [12] | outcome [13] | outcome [14] | outcome [15] | outcome [19] | outcome [16]

CCOC(=O)c1ccccc1
inactive: Potency [1] | Potency [2] | Potency [3] | Potency [4] | outcome [5] | outcome [6] | outcome [7] | outcome [8] | outcome [9] | outcome [10] | outcome [12] | outcome [13] | outcome [14] | outcome [15] | outcome [19] | outcome [16] | Potency [17] | Potency [18]

O=[N+]([O-])c1ccc(/C=N\O)o1
inactive: Potency [1] | Potency [2] | Potency [3] | Potency [4] | outcome [5] | outcome [6] | outcome [7] | outcome [8] | outcome [9] | outcome [10] | outcome [13] | outcome [14] | outcome [15] | outcome [19] | outcome [16] | Potency [17] | Potency [18]

Nc1ccncc1N
inactive: Potency [1] | Potency [2] | Potency [3] | Potency [4] | outcome [5] | outcome [6] | outcome [7] | outcome [8] | outcome [9] | outcome [10] | outcome [11] | outcome [12] | outcome [13] | outcome [14] | outcome [15] | outcome [19] | outcome [16] | Potency [17] | Potency [18]

O=C(O)CC(C(=O)O)S(=O)(=O)O (stereo unspecified)
inactive: Potency [1] | Potency [2] | Potency [3] | Potency [4] | outcome [5] | outcome [6] | outcome [7] | outcome [8] | outcome [9] | outcome [10] | outcome [11] | outcome [12] | outcome [13] | outcome [14] | outcome [15] | outcome [16] | Potency [17] | Potency [18]

Clc1cc(Cl)cc(Cl)c1
inactive: Potency [1] | Potency [2] | Potency [3] | Potency [4] | outcome [5] | outcome [6] | outcome [7] | outcome [8] | outcome [9] | outcome [10] | outcome [11] | outcome [12] | outcome [13] | outcome [15] | outcome [19] | outcome [16] | Potency [17] | Potency [18]
